As usually defined, the AC50 is the concentration at which the activity in the assay is half-maximal.

Data on 13 compounds can be found in PubChem BioAssay (EPA / NIEHS).

The test system of test [1] is SERPINA7 (gene 6906). The experiment in a line: CCTE_GLTED_hTBG: CCTE's human Thyroxine-binding Globulin (TBG) Inhibition Assay, Great Lakes Toxicology and Ecology Division (GLTED) Lab (AID 2284343; active = hit-call score of the fitted dose curve at least 0.9, where 1 is the maximum;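 also: active chemicals lower fluorescence versus DMSO baseline by displacing probe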). Summed up:
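Fluorescence (ex 380/em 475) reports ANSA displaced from human TBG after a 2 h incubation with test chemical, without cells. Loss of signal indicates displacement, with DMSO serving as baseline.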

Test [2] can be described thus: CCTE_Deisenroth_H295R-HTRF_384WELL_ESTRADIOL: CCTE's H295R-HTRF Assay Evaluation of Estradiol Concentration, Deisenroth Lab (AID 2284361). The note with it: actives raise or lower the signal. Summed up:
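Estradiol secreted into medium by H295R adrenocortical cells, quantified by HTRF after 48 h dosing over a nine-point 0.001 - 100 uM final range; gain or loss versus DMSO. Parallel ATP-luminescence viability readout; n=5 experiments.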

Test [3] is described as follows: CCTE_Deisenroth_H295R-HTRF_384WELL_TESTOSTERONE: CCTE's H295R-HTRF Assay Evaluation of Testosterone Concentration, Deisenroth Lab (AID 2284373). The note with it: actives raise or lower the signal. The method in brief: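 Secreted testosterone was quantified by HTRF immunoassay of medium from human adrenocortical H295R cells after 48 h chemical exposure at 0.001–100 uM final. Gain or loss was fitted against DMSO. ATP-based viability was read on matched wells, five experimental replicates.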
On the technique in general: TR-FRET usually uses a lanthanide donor and a delayed reading to cut background.

A short description of test [4]: CCTE_Deisenroth_H295R-HTRF_384WELL_CTOX: Cytotoxicity Assessment in CCTE's H295R-HTRF Assay, Deisenroth Lab (AID 2284380; active = hit-call score of the fitted dose curve at least 0.9, where 1 is the maximum). Summed up: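 Luminescent ATP viability readout (CellTiter-Glo 2.0), multiplexed on plates used for hormone sampling, after 48 h chemical exposure. Human H295R cells; final concentrations 0.001–100 uM in nine steps, technical triplicates, five experiments; DMSO baseline.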

The subject of test [5] is SRY-box transcription factor 17 (SOX17) Protein Expression, Deisenroth Lab, SOX17 (gene 64321). The experiment in a line: CCTE_Deisenroth_DEVTOX-GLR_legacy_Sox17: (Legacy) CCTE's DevTox GLR-Endo Assay Evaluation of SRY-box transcription factor 17 (SOX17) Protein Expression, Deisenroth Lab (AID 2284341). The note with it: actives raise or lower the signal. The method in brief:
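RUES2-GLR human pluripotent cells differentiated toward endoderm for 48 h, dosed twice at 24 h intervals (1 nM–200 uM, 10 points). Imaging gives % SOX17+ cells (intensity >5x BMAD above pluripotent control median); bidirectional fit versus 0.2% DMSO.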

In test [6] the test system is SRY-box transcription factor 2 (SOX2) Protein Expression, Deisenroth Lab, SOX2 (gene 6657). The experiment in a line: CCTE_Deisenroth_DEVTOX-GLR_legacy_Sox2: (Legacy) CCTE's DevTox GLR-Endo Assay Evaluation of SRY-box transcription factor 2 (SOX2) Protein Expression, Deisenroth Lab (AID 2284346). Summed up:
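Two exposures, 24 h apart, during 48 h defined-media differentiation of seeded RUES2-GLR cells; nuclei-stained cells imaged. Sox2 positivity called at 5x BMAD above endoderm control median, DMSO median subtracted.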

Test [7] can be described thus: CCTE_Mundy_HCI_iCellGluta_NOG_NeuronCount: CCTE's Neurite Outgrowth Assay in iCellGluta cells for Neuron Count, Mundy Lab (AID 2284340; active = hit-call score of the fitted dose curve at least 0.9, where 1 is the maximum;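 also: cells fixed about 48 h after compound addition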). The method in brief: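 Neuron count read by automated high-content imaging of Hoechst 33342 and betaIII-tubulin/Alexa Fluor-488 labelling in human iPSC glutamatergic neurons. Activity fitted relative to DMSO.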
Test [8] can be described thus: CCTE_Mundy_HCI_iCellGluta_NOG_NeuriteCount: CCTE's Neurite Outgrowth Assay in iCellGluta cells for Neurite Count, Mundy Lab (AID 2284342; active = hit-call score of the fitted dose curve at least 0.9, where 1 is the maximum;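 also: chemical exposure about 48 hours starting 2 hours after plating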).
The nature of test [9]: VALA_TUBIPS_Agonist_CellCount: Viability Assessment in the VALA Sciences human iPS-derived Endothelial Tubule Formation (TUBIPS) Agonism Assay (AID 2284338; active = hit-call score of the fitted dose curve at least 0.9, where 1 is the maximum).
The nature of test [10]: Tanguay_ZF_120hpf_MO24: Oregon State University Tanguay Lab 24 Hour Post-fertilization zebrafish Assay for Mortality (AID 2284389). The method in brief:
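Embryo death at 24 hpf was recorded as present or absent in Tropical 5D zebrafish, dechorionated at 4 hpf and dosed statically from 6 hpf (28C, 0.64% DMSO); 5 uM trimethyltin chloride served as positive control.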

Test [11] can be described thus: Tanguay_ZF_120hpf_CRAN: Oregon State University Tanguay Lab 120 Hour Post-fertilization zebrafish Assay for Craniofacial Malformation (AID 2284397). The method in brief:
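Scoring of craniofacial malformation as a binary endpoint was done at 120 hpf by brightfield microscopy and was not done in dead embryos. Exposure was static, starting at 6 hpf, in dechorionated wild-type embryos held singly at 28C with 0.64% DMSO final.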

Test [12] can be described thus: Tanguay_ZF_120hpf_AXIS: Oregon State University Tanguay Lab 120 Hour Post-fertilization zebrafish Assay for Axial Malformation (AID 2284398). The method in brief: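 Scoring was binary (present or absent) for body-axis defects, judged by brightfield imaging at 120 hpf in surviving larvae. Exposure was static at 28C from 6 hpf in chorion-free 5D wild-type embryos, with 0.64% DMSO vehicle.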

The nature of test [13]: Tanguay_ZF_120hpf_EDEM: Oregon State University Tanguay Lab 120 Hour Post-fertilization zebrafish Assay for Edema Malformation (AID 2284400). The method in brief: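 Edema recorded as a binary endpoint under brightfield at 120 hpf, excluding embryos that died. Exposure was static, sealed, 28C, from 6 hpf in dechorionated wild-type larvae, final DMSO 0.64%, DMSO as baseline.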

The nature of test [14]: Tanguay_ZF_120hpf_BRN: Oregon State University Tanguay Lab 120 Hour Post-fertilization zebrafish Assay for Brain Region Malformation (AID 2284402). The method in brief:
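Binary brightfield scoring of brain malformation at 120 hpf in 5D wild-type larvae, chorion removed with pronase at 4 hpf. Static exposure began at 6 hpf, 28C, sealed plates, DMSO 0.64% (vol/vol) as vehicle baseline.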

Test [15] in a line: Tanguay_ZF_120hpf_TCHR: Oregon State University Tanguay Lab 120 Hour Post-fertilization zebrafish Assay for Touch Responsive (AID 2284403). Summed up:
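Binary touch-response calls are made at 120 hpf in 5D wild-type zebrafish larvae. These larvae were dechorionated with pronase and exposed singly from 6 hpf in sealed, dark plates at 28 °C with 0.64% DMSO final; dead embryos are excluded.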

Test [16] in a line: CCTE_Padilla_ZF_Score.Craniofacial: CCTE's 144 Hour Post-fertilization zebrafish Assay Score for Craniofacial Malformation, Padilla Lab (AID 2284405). The method in brief:
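Craniofacial defects were scored at 6 dpf by two blinded observers using stereomicroscopy. Exposure of wild-type embryos began at 6–8 hpf in sealed wells of 10% Hanks' solution at 26C, with chemical removed by rinsing at 5 dpf.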

Test [17] can be described thus: CCTE_Padilla_ZF_Score.Edema: CCTE's 144 Hour Post-fertilization zebrafish Assay Score for Edema Malformation, Padilla Lab (AID 2284406). Summed up: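 Edema scored at 6 dpf by two blinded observers under a stereo microscope, in single outbred wild-type larvae exposed from 6-8 hpf in sealed wells (Hanks', 26C, 14:10 h light) and chemical-free after a 5 dpf rinse.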

A short description of test [18]: CCTE_Padilla_ZF_Score.Spine: CCTE's 144 Hour Post-fertilization zebrafish Assay Score for Spine Malformation, Padilla Lab (AID 2284407). The method in brief: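 Spine malformation scored at 6 dpf by two independent blinded observers under stereomicroscope, after static sealed exposure from 6–8 hpf at 26C in Hanks' solution with rinse on 5 dpf. Positive-direction fit against DMSO control.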

A short description of test [19]: CCTE_Padilla_ZF_Score.Position: CCTE's 144 Hour Post-fertilization zebrafish Assay Score for Position, Padilla Lab (AID 2284409). Summed up: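 Wild-type zebrafish embryos (with chorions) exposed singly from 6–8 hpf in sealed wells of Hanks' solution at 26C, rinsed at 5 dpf. At 6 dpf, blinded assessors scored abnormal water-column position by brightfield stereomicroscopy, relative to DMSO.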

Test [20] in a line: VALA_TUBHUV_Agonist_TubuleLength: VALA Sciences human Umbilical Vein Endothelial Tubule Formation (TUBHUV) Agonism Assay (AID 2284337; active = hit-call score of the fitted dose curve at least 0.9, where 1 is the maximum). The method in brief:
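Tubule length quantified by CD31 immunofluorescence imaging after fixation. HUVEC-HDF co-cultures (1:3) pre-grown 3 days with 10 ng/ml VEGF, then dosed 3 days in VEGF medium; 0.1 % DMSO vehicle baseline.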

Where “and” joins values, the source holds several entries; their conditions need not be identical. Equal entries are not always repeated. Records with an inconclusive call do not appear. Calls of active or inactive are those of the source. The calls were made as follows, unless noted: active = hit-call score of the fitted dose curve at least 0.9, where 1 is the maximum; inactive = score below 0.9.

As for `CC(C)C(=O)Nc1ccc([N+](=O)[O-])c(C(F)(F)F)c1`, the result in [1], in test [2] and in test [3] was inactive. Further, the AC50 in test [4] was 66.7 µM (active).
As to `CCCC(CCC)C(=O)O`, the compound was classed as inactive in test [5] and in [6].
Take `c1ccc2cc3ccccc3cc2c1`: the call in [7] and in test [8] was inactive.
As for `CCCCCCCCCC`, in test [9], the AC50 is 7.79 µM (active).
For the compound `OC(O)(C(F)C(O)(O)C(F)(F)F)C(F)(F)F`, the result in [7], in test [8], in [10], in test [12], in [14] and in test [15] was inactive. In addition, the outcome in [18] was inactive. Further, the half-maximal activity concentration (AC50) in test [11] was 42.2 µM (active); in [13] it was 66.9 µM (active); in test [16], 35.5 µM (active); in [17], 31.3 µM (active); in [19], 76.9 µM (active).
For the compound `O=C(Cl)C(F)(F)C(F)(F)C(F)(F)C(=O)Cl`, the compound was called inactive in [7], in test [8], in test [11], in [12], in test [13] and in [14]. The call in [15], in test [16], in test [17], in [18] and in test [19] was inactive. Also, the half-maximal activity concentration (AC50) in [10] is 57.3 µM (active).
In the case of `FC(F)C(F)(F)COCC1CO1` (centres undefined), the outcome in test [10], in test [11], in test [12], in [13], in test [14] and in [15] was inactive. Also, the call in test [18] and in [19] was inactive. In addition, the half-maximal activity concentration (AC50) in test [16] was 118 µM (active); in test [17] it was 29.5 µM (active).
As for `C=CCc1cc(S(=O)(=O)c2ccc(O)c(CC=C)c2)ccc1O`, in [1], the AC50 was 1.47 µM (active).
For `OCCNCCO`, the call in [20] and in [9] was inactive.
As for `FC(F)(F)C(F)(F)C(F)(F)C(F)(F)C(F)(F)C(F)(F)I`, the call in [8], in [10], in [11], in test [12], in test [13] and in test [14] was inactive. For the same compound, the outcome in [15], in test [16], in test [17], in test [18] and in test [19] was inactive.
For `CCc1ccc(O)c(C(C)(C)C)c1`, in [1], the concentration at half-maximal activity (AC50) is 35.3 µM (active).
Consider `Nc1ccn([C@@H]2O[C@H](CO)[C@@H](O)[C@@H]2O)c(=O)n1`, for which the AC50 in test [7] is 415 nM (active) and 814 nM (active); in test [5] it was 0.554 µM (active); in test [8], 959 nM (active) and 1.04 µM (active); in test [6] it was 0.937 µM (active).
Consider `FC(F)=C(F)C(F)(F)C(F)(F)C(F)(F)C(F)(F)C(F)(F)C(F)(F)F`, for which the compound was called inactive in [7], in [8], in [10], in [11], in test [12] and in test [13]. For the same compound, the compound was classed as inactive in test [14], in test [15], in test [16], in [17], in test [18] and in test [19].
